According to the supplement of paper PMC10981050:
“And” between values parts separate entries of the source, which are not always exact repeats. Equal entries are not always repeated. Structures can show the parent of a compound that is named as a salt.

What was measured:
Assay in all cases: cell viability relative to vehicle control; higher = less cytotoxic
Conditions in all cases: 10 µM
K562 = test system: K562
Procedure, shortened: (§1)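 Each screen used CRISPR-edited mutant and wild-type clones from four leukaemia lines. Compounds were acoustically dispensed at a single 10 µM dose, and CellTiter-Glo luminescence was read after 48 h with the supernatant first removed. Viability was analysed in Genedata Screener and given as percent of the on-plate vehicle control.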

MARIMO = test system: MARIMO
Procedure, shortened: as §1

MOLM14 = test system: MOLM14
Procedure, shortened: as §1

OCI-AML2 = test system: OCI-AML2
Procedure, shortened: as §1

Row | Compound | cell viability (K562; SRSF2 genotype: SRSF2 P95H/wt) | cell viability (K562; SRSF2 genotype: SRSF2 wt/wt) [%] | cell viability (MARIMO; SRSF2 genotype: SRSF2 P95H/wt) [%] | cell viability (MARIMO; SRSF2 genotype: SRSF2 wt/wt) [%] | cell viability (MOLM14; SRSF2 genotype: SRSF2 P95H/wt) [%] | cell viability (MOLM14; SRSF2 genotype: SRSF2 wt/wt) [%] | cell viability (OCI-AML2; SRSF2 genotype: P95H/wt) [%] | cell viability (OCI-AML2; SRSF2 genotype: wt/wt) [%]
1 | CC[C@H]1OC(=O)[C@H](C)[C@@H](O[C@H]2C[C@@](C)(OC)[C@@H](O)[C@H](C)O2)[C@H](C)[C@@H](O[C@@H]2O[C@H](C)C[C@H](N(C)C)[C@H]2O)[C@](C)(O)C[C@@H](C)C(=O)[C@H](C)[C@H]2OC(=O)O[C@@]21C [Erythromycin Cyclocarbonate] | 101% and 103% | 92.5 | 98.3 | 101 | 104 | 99.5 | 99 | 101
2 | COc1cccc(C=NCCN=Cc2cccc(OC)c2[O-])c1[O-].[Cl-].[Mn+3] | 100% and 97% | 97.3 | 92 | 104 | 92.2 | 104 | 89.2 | 101
3 | O=C1C(=C(O)C=Cc2ccc(O)cc2)C(O)=C([C@@H]2O[C@H](CO)[C@@H](O)[C@H](O)[C@H]2O)C(=O)C1(O)[C@@H]1O[C@H](CO)[C@@H](O)[C@H](O)[C@H]1O (stereo partly drawn) [Hydroxy safflor yellow A] | 90% and 88% | 84.7 | 90.1 | 97.3 | 85.4 | 87.7 | 89.7 | 104
4 | Cc1cc(C(C)Nc2ccccc2)c2nc(N3CCOCC3)cc(=O)n2c1 (stereo not drawn) | 92.6% and 97.6% | 93.3 | 90.7 | 90.4 | 70.9 | 69 | 73.4 | 76.6
5 | OC[C@H]1NC[C@H](O)[C@@H](O)[C@@H]1O [1-Deoxynojirimycin] | 103% and 98.1% | 94.5 | 103 | 107 | 97.8 | 106 | 96.4 | 108
6 | Cc1onc(-c2ccccc2Cl)c1C(=O)N[C@@H]1C(=O)N2[C@@H]1SC(C)(C)[C@@H]2C(=O)O [Cloxacillin sodium] | 102% and 109% | 97.6 | 102 | 106 | 102 | 106 | 105 | 108
7 | O=C(Nc1cccc(C(F)(F)F)c1)c1cccc2cc(Oc3cc(CO)ncn3)ccc12 | 80.8% and 91.3% | 87.8 | 101 | 121 | 86.9 | 98.6 | 90.7 | 96.3
8 | O=C1C(=Cc2cccnc2)C(=O)c2ccccc21 | 110% and 102% | 116 | 94.2 | 102 | 89 | 99.4 | 102 | 102
9 | COc1cc2c(Oc3ccc(NC(=O)C4(C(=O)Nc5ccc(F)cc5)CC4)cc3F)ccnc2cc1OCCCN1CCOCC1 | 0.8% and 0.64% | 0.55 | 17.8 | 12.1 | 0.21 | 0.34 | 0.22 | 1.03
10 | Cc1cc(C)cc(C(=O)NOCCCCCC(=O)NO)c1 | 1.41% and 17.1% | 4.57 | 7.1 | 10.6 | 0.7 | 0.46 | 2.75 | 5.29
11 | O=C(c1ccc(Cl)cc1)N(Cc1ccccc1)C1CCCCC1 | 86.1% and 92.9% | 92.3 | 75.2 | 84.1 | 78.1 | 94.6 | 72.5 | 81.8
12 | Cc1cc(O)c(-c2ccc([C@@H](C)CN)cc2)c2c1[nH]c(=O)c1sccc12 [OTS514 hydrochloride] | 19.6% and 29.6% | 21.7 | 3.37 | 1.35 | 0.27 | 0.16 | 0.39 | 8.87
13 | Oc1ccc(Cc2nc3c(Cc4ccccc4)nc(-c4ccc(O)cc4)cn3c2O)cc1 [Coelenterazine] | 96.7% and 92.9% | 101 | 94.9 | 93.5 | 86.2 | 97 | 98.8 | 98
14 | Nc1nc(=O)[nH]c2c1ncn2[C@@H]1O[C@H](CO)[C@@H](O)[C@H]1O [Isoguanosine] | 101% and 98.5% | 98.7 | 94.7 | 97.7 | 93.3 | 96.8 | 106 | 91.8
15 | COCCc1ccc(OCC(O)CNC(C)C)cc1 (stereo not drawn) [Metroprolol succinate] | 103% and 108% | 105 | 100 | 110 | 99.5 | 107 | 113 | 108
16 | O=C1C[C@@H](c2ccc(O)cc2)Oc2cc(O)cc(O)c21 [Naringenin] | 99.2% and 105% | 103 | 106 | 107 | 111 | 112 | 96.5 | 96.7
17 | C=Cc1c(C)c2cc3nc(cc4[nH]c(cc5nc(cc1[nH]2)C(C)=C5CCC(=O)O)c(CCC(=O)OC)c4C)C1(C)C3=CC=C(C(=O)OC)C1C(=O)OC (stereo not drawn) [Verteporfin (Visudyne)] | 68.3% and 75.3% | 70.6 | 87.7 | 85.2 | 80.2 | 59.8 | 69.7 | 77.9
18 | COc1cc(C(=O)OCCCCNC(=N)N)cc(OC)c1O [Leonurine Hydrochloride] | 95.9% and 95.7% | 101 | 98.8 | 95.4 | 98 | 102 | 101 | 98.6
19 | O=c1[nH]c(=O)n([C@H]2C[C@H](O)[C@@H](CO)O2)cc1C(F)(F)F [Trifluridine (Viroptic)] | 85.4% and 99.2% | 85.7 | 48.5 | 52.3 | 52.7 | 18.8 | 21.6 | 26.8
20 | O=C(Nc1ccc(S(=O)(=O)Nc2ccccc2Cl)c(Cl)c1)c1ccccn1 | 98.1% and 99% | 99.7 | 95.6 | 101 | 97.6 | 98.3 | 103 | 104
21 | CC1Cc2ccccc2N1NC(=O)c1ccc(Cl)c(S(N)(=O)=O)c1 (stereo not drawn) [Indapamide (Lozol)] | 108% and 105% | 103 | 106 | 105 | 106 | 106 | 114 | 104

Row | Compound | cell viability (K562; SRSF2 genotype: SRSF2 P95H/wt) | cell viability (K562; SRSF2 genotype: SRSF2 wt/wt) [%] | cell viability (MARIMO; SRSF2 genotype: SRSF2 P95H/wt) [%] | cell viability (MARIMO; SRSF2 genotype: SRSF2 wt/wt) [%] | cell viability (MOLM14; SRSF2 genotype: SRSF2 P95H/wt) [%] | cell viability (MOLM14; SRSF2 genotype: SRSF2 wt/wt) [%] | cell viability (OCI-AML2; SRSF2 genotype: P95H/wt) [%] | cell viability (OCI-AML2; SRSF2 genotype: wt/wt) [%]
22 | CC(=O)OC1CC2CCC1(C)C2(C)C (stereo not drawn) [Bornyl acetate] | 109% and 107% | 114 | 107 | 107 | 98.8 | 104 | 110 | 107
23 | CC=C(C)C(=O)O [S3803 Angelic acid.cdx] | 106% and 99.5% | 103 | 106 | 108 | 104 | 100 | 103 | 108
24 | O=C(Nc1ccc(OC(F)(F)Cl)cc1)c1cnc(N2CC[C@@H](O)C2)c(-c2cc[nH]n2)c1 [Asciminib (ABL001)] | 12.7% and 19% | 17.1 | 68.4 | 64.5 | 92 | 87.7 | 41.2 | 55
25 | CN1CCN(C(=O)C=Cc2ccc([N+](=O)[O-])o2)CC1 | 43.9% and 54.3% | 65.3 | 65 | 72.4 | 40.7 | 35.7 | 24.7 | 42.6
26 | Cc1cccc(-c2[nH]ncc2-c2ccc3ncccc3n2)n1 | 97.9% and 108% | 107 | 107 | 114 | 94.6 | 105 | 78.9 | 83.5
27 | Cn1cnc([N+](=O)[O-])c1Sc1ncnc2[nH]cnc12 [Azathioprine (Azasan, Imuran)] | 53.6% and 63.6% | 34.8 | 82.2 | 87.2 | 85.2 | 81.8 | 87.7 | 92
28 | COc1cc2c(cc1O)[C@@H](Cc1ccc(O)c(Oc3ccc(C[C@@H]4c5cc(OC)c(OC)cc5CCN4C)cc3)c1)N(C)CC2 [Daurisoline] | 30.5% and 37.4% | 15.9 | 3.28 | 9.42 | 1.06 | 0.83 | 1.65 | 1.01
29 | NC1=N[C@@]2(c3cc(NC(=O)c4ccc(F)cn4)ccc3F)COC[C@H]2CS1 | 94.7% and 91.1% | 86.1 | 89.6 | 98.4 | 99.7 | 94.2 | 94.4 | 92.6
30 | CC1(C)C=Cc2c(ccc3c2OC[C@@H](c2ccc(O)cc2O)C3)O1 [Glabridin] | 77.9% and 80.4% | 76.9 | 87.5 | 92.5 | 87.2 | 94.4 | 93.6 | 89.4
31 | CC1(C)CC[C@]2(C(=O)O[C@@H]3O[C@H](CO)[C@@H](O)[C@H](O)[C@H]3O)CC[C@]3(C)C(=CC[C@@H]4[C@@]5(C)CC[C@H](O[C@@H]6O[C@H](C(=O)O)[C@@H](O)[C@H](O)[C@H]6O)C(C)(C)[C@@H]5CC[C@]43C)[C@@H]2C1 [Chikusetsusaponin IVa] | 100% and 103% | 106 | 103 | 114 | 102 | 105 | 104 | 111
32 | COc1cc(C(=O)O)ccc1NC(=O)[C@@H]1N[C@@H](CC(C)(C)C)[C@](C#N)(c2ccc(Cl)cc2F)[C@H]1c1cccc(Cl)c1F [Idasanutlin (RG-7388)] | 96.7% and 98.2% | 86.3 | 116 | 131 | 86.5 | 102 | 102 | 118
33 | Cc1nc(C#Cc2ccnc(Cl)c2)c(C)n1-c1ccc(OC(F)(F)F)cc1 | 75.6% and 89.6% | 75.7 | 82.7 | 88.9 | 78.8 | 80.2 | 55.7 | 68.7
34 | COc1c(O)cc2c(c1O)C(=O)c1c(cc(C)c(O)c1OC)C2=O [Aurantio-obtusin] | 87% and 81.9% | 79.3 | 84.5 | 84.3 | 84.5 | 88.9 | 97.9 | 91.5
35 | C/C(=C(/CCOC(=O)c1ccccc1)SC(=O)c1ccccc1)N(C=O)Cc1cnc(C)nc1N [Dibenzoyl Thiamine] | 103% | 107 | 96.5 | 94 | 90.8 | 102 | 99.1 | 109
36 | O=C(O)CCNc1cc(N2CCc3ccccc3CC2)nc(-c2ccccn2)n1 | 108% and 104% | 99.5 | 102 | 107 | 108 | 107 | 106 | 111
37 | CC[C@H]1[C@@H](O)[C@@H]2[C@H](CC[C@]3(C)[C@@H]([C@H](C)CCC(=O)O)CC[C@@H]23)[C@@]2(C)CC[C@@H](O)C[C@@H]12 [Obeticholic Acid] | 106% and 109% | 102 | 107 | 105 | 103 | 105 | 107 | 110
38 | CCc1c2c(nc3ccc(OC(=O)N4CCC(N5CCCCC5)CC4)cc13)-c1cc3c(c(=O)n1C2)COC(=O)[C@]3(O)CC [Irinotecan HCl Trihydrate (Campto)] | 59.7% and 76.8% | 63.1 | 6.18 | 6.47 | 15.1 | 4.24 | 3.79 | 2.87
39 | O=C(O)CCCc1ccccc1 [Sodium Phenylbutyrate] | 110% and 98.8% | 105 | 100 | 109 | 96.9 | 102 | 94.8 | 100
40 | CNCc1ccc(-c2[nH]c3cc(F)cc4c3c2CCNC4=O)cc1 | 94% and 103% | 97.8 | 84.7 | 86.7 | 50 | 29.4 | 44.2 | 55.8
41 | NC(=O)Nc1cc(-c2cccc(F)c2)sc1C(=O)N[C@H]1CCCNC1 | 3.91% and 4.76% | 6.23 | 13.3 | 13.4 | 1.02 | 0.84 | 2.47 | 8.51
